Compounds without any hit were thinned out: in the full panel of roughly 79,000, 15% have a hit. A number with no mark means an inactive call. Activity calls are given as the source filed them. No stated cut-off is given here; in the data, active means growth inhibition above about 70%; inactive means the rest. *1 amine or outer side, *2 acyl side, *3 side chain or, on linkers, in order; H or OH if unused. Where a SMILES comes first, the peptide text is derived from it. Bridges are numbered along the chain shown (N, C = ends). Roman numbers before positions name the chains, in order. [ ]: non-standard residue; d: D form. The star is where a group is joined. Actinocin(9to1) = Cc1c2oc3c(C)ccc(C(=O)[*:1])c3nc-2c(C(=O)[*:2])c(N)c1=O; X13 = O=C1CC(C(=O)[*:2])N([*:1])C1; NMeV = CN[CH](C(=O)O)C(C)C; Cbz = O=C(OCc1ccccc1)*; Sar = CNCC(=O)O
Legend:
[1] = NCI Yeast Anticancer Drug Screen. Data for the rad50 strain (AID 155);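 further: 0% = growth of vehicle-only cultures of the same strain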; conditions: S. cerevisiae rad50 strain growth inhibition; at 50.0 µM; active compounds read high
Summary of the method: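 Readout: growth inhibition relative to vehicle-treated cultures. Compound exposure was carried out in a genetically defined yeast strain deficient in DNA damage repair.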

[2] = NCI Yeast Anticancer Drug Screen. Data for the mec2-1 strain (AID 157); conditions: S. cerevisiae mec2-1 strain, at 50.0 µM, active compounds read high
Summary of the method: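 Strain: mec2-1 (DNA repair/cell cycle alteration). Compound exposure, then growth measured; inhibition expressed relative to vehicle.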

[3] = NCI Yeast Anticancer Drug Screen. Data for the sgs1 mgt1 strain (AID 161);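 further: 0% = growth of cultures given vehicle only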; conditions: S. cerevisiae sgs1 mgt1 strain, at 50.0 µM, active compounds read high
Summary of the method: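 Mutant yeast exposed to compound; growth scored against vehicle-only wells.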

[4] = NCI Yeast Anticancer Drug Screen. Data for the cln2 rad14 strain (AID 165);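 further: 0% = growth equal to vehicle treated cultures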; conditions: S. cerevisiae cln2 rad14 strain, at 50.0 µM, active compounds read high
Summary of the method: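 Compounds are applied to the cln2 rad14 yeast strain, and growth is then compared with that of vehicle-treated cultures to give inhibition.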

[5] = NCI Yeast Anticancer Drug Screen. Data for the bub3 strain (AID 167); conditions: S. cerevisiae bub3 mutant strain, at 50.0 µM, active compounds read high
Summary of the method: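 Readout: yeast growth inhibition, expressed relative to vehicle-only wells. The test organism is a mutant strain from a panel with lesions in DNA repair or checkpoint genes.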

[6] = NCI Yeast Anticancer Drug Screen. Data for the mlh1 rad18 strain (AID 175); conditions: S. cerevisiae mlh1 rad18 strain growth inhibition; at 50.0 µM; active compounds read high
Summary of the method: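 Read-out is yeast growth inhibition, calculated against vehicle-only controls. The compound was applied to a strain engineered with DNA damage repair alterations.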

SMILES | growth inhibition [1] | growth inhibition [2] | growth inhibition [3] | growth inhibition [4] | growth inhibition [5] | growth inhibition [6]
CN1CCC=C(C(C)(C)O)C1 | -3.55% | -4.45% | -15.7% | 11.3% | -0.6% | 2.35%
CCCCN1CCSC1=S | 99.5% (active) | 99.7% (active) | 98.2% (active) | 98% (active) | 99.5% (active) | 99.5% (active)
O=C(CC(=O)n1nc(-c2ccccc2)c(N=Nc2ccc(Cl)cc2)c1-c1ccccc1)Nc1ccc(Cl)cc1 | -6.75% | -19.1% | -11.9% | -19.3% | -11.1% | -16.8%
COc1ccc(/C=C2\C=Cc3ccccc32)cc1OC | -21.8% | -6% | 0.7% | 13.4% | 10.7% | 4.75%
COc1cnc(NS(=O)(=O)c2ccc(N)cc2)nc1 | -12.2% | -9.8% | -9.45% | 10.2% | -10% | -7.2%
O=C1CCCCCCN1 | 8.9% | -33.4% | 1.5% | 16.6% | -17.2% | 12.6%
CCOC(=O)c1ccc(Nc2nc3ccc(C(F)(F)F)cc3nc2C(=O)OCC)cc1 | -24.6% | 3% | -11.9% | -12.9% | -6.2% | -12.2%
COc1cc(-c2ccc(NC(=O)N3CC3)c(OC)c2)ccc1NC(=O)N1CC1 | 8.8% | -2.5% | 8.3% | 19.4% | -0.4% | 10.7%
C[N+](C)(C[Si](C)(C)C)C1CCCCCCCCCCC1 | 11.4% | 1.3% | -8.8% | -10.9% | 14.1% | 22.2%
CC(=O)Nc1cc2c(cc1C=O)OCO2 | 19.6% | 9.7% | -0.6% | -32.3% | -2.5% | 11.3%
C/C(CC(c1ccccc1)c1ccccc1)=N\Nc1ccc([N+](=O)[O-])cc1[N+](=O)[O-] | 13.4% | 3.95% | 14.4% | 19.2% | 7.4% | 8.55%
Cc1c2oc3c(C)ccc(C(=O)NC4C(=O)NC(C(C)C)C(=O)N5CC(=O)CC5C(=O)N(C)CC(=O)N(C)C(C(C)C)C(=O)OC4C)c3nc-2c(C(=O)NC2C(=O)NC(C(C)C)C(=O)N3CC(=O)CC3C(=O)N(C)CC(=O)N(C)C(C(C)C)C(=O)OC2C)c(N)c1=O (stereo not given) (I: TV[X13][Sar][NMeV] / II: TV[X13][Sar][NMeV]; ester I:1-I:C, II:1-II:C; linker I:N-II:N via Actinocin(9to1); configuration not given here) | -22.6% | -1.65% | -3.1% | 52.4% | -3.25% | -42.8%
N#C/C(=C\NC(=S)C(N)=S)C(=O)c1ccc2ccccc2c1 | 40.4% | 30.3% | 40.5% | 33.5% | 24.3% | 50.9%
CC(NC(=O)C(Cc1ccc(O)cc1)NC(=O)C(C)NC(=O)OCc1ccccc1)C(=O)O (stereo not drawn) (Cbz-Ala-Tyr-Ala-OH; configuration not given here) | 12.2% | 13.3% | 13.7% | -4.25% | -5.8% | 16.9%
Cc1ccc(C(=O)C(c2nc3n(c2O)/C(=N/C(=O)Nc2ccc(Cl)cc2)N=N3)c2nc3n(c2O)/C(=N/C(=O)Nc2ccc(Cl)cc2)N=N3)cc1 | -44.1% | -29.2% | -27.2% | -39% | -29.1% | -25.4%
Cc1n[n+](CC(=O)c2ccccc2)c2sc(N)nn12 | -55.8% | -31.4% | -58.6% | -50% | -16.1% | -70.5%
N=[N+]=CC(=O)OCC(N)C(=O)O (stereo not given) | 78.7% (active) | 82.2% (active) | 80.2% (active) | 54.6% | 13.2% | 73.9% (active)
O=C1CS(=O)(=O)C2(CCCCC2)C(=O)N1 | -15.1% | -5.65% | -12.2% | -42.1% | -3.2% | -27.6%
c1ccc(-c2nnc(-c3ccc4ccccc4c3)o2)cc1 | -0.1% | -6.5% | 1.1% | -40% | 13.4% | -2%
CCC(=O)Oc1ccccc1OC | -28.8% | -7.25% | -6.05% | -0.3% | -31.9% | -16.9%

SMILES | growth inhibition [1] | growth inhibition [2] | growth inhibition [3] | growth inhibition [4] | growth inhibition [5] | growth inhibition [6]
COC1(C)CNCC(C)(C)NC(=O)C(C)(OC)CNCC(C)(C)NC1=O (stereo not given) | -10.9% | 2.1% | -20.7% | -17% | -32.5% | -19.6%
O=C=Nc1ccc(Cc2ccc(N=C=O)cc2)cc1 | -13.7% | 6.7% | -7.45% | -15.2% | -23.9% | -36.5%
C/C(=C/C(=O)O)c1ccccc1 | 10.7% | -14.4% | 2.2% | -19.6% | -15.3% | -1.95%
COC(=O)[C@@]12C(=O)N[C@@H](Cc3ccccc3)[C@@H]1[C@H](C)C(C)=C[C@@H]2CO | -27.4% | -45.3% | -44.9% | -27.8% | -32.2% | -24.3%
Cc1ccc(OS(=O)(=O)c2ccccc2)cc1 | 36% | 20.4% | 49.1% | -42.6% | 35.2% | 36.6%
O=C(CC1CCCCC1)OCC1CCCO1 (stereo not given) | -7.1% | -25.6% | -18.4% | -4.15% | -6.95% | 4.55%
CCc1cccc[n+]1CC(=O)c1ccccc1 | -23.5% | 5.85% | -0.85% | -41.8% | 39.7% | 12%
Cc1ccc(C)c(NC(=S)Nc2ccccc2)c1 | 0.8% | -9% | 3.5% | -24.6% | 54% | 1.7%
CCCCCCCCCCCCCCCC(=O)OCC(O)C1OC(=O)C(O)=C1O (stereo not given) | 28.1% | -0.75% | 4.6% | 9.15% | 24.2% | 46.7%
Cc1c2oc3c(C)ccc(C(=O)NCCc4ccco4)c3nc-2c(C(=O)NCCc2ccco2)c(N)c1=O | 39.5% | 7.85% | 12.8% | 15.7% | 0.75% | 44.4%
CCOC(=O)/C=C/C(=O)[O-].CCOC(=O)/C=C/C(=O)[O-].NC1CCCCC1N.[Pt+4] | 19.2% | 25.9% | 19.4% | -2.1% | 20.1% | 10.2%
NNC(=O)C(=O)NN | -24% | -16.4% | -1.85% | -27.7% | -1.75% | -20.6%
CN1CC[C@H]([C@@H](O)c2ccccc2)C1=O | 4.95% | -7% | -3.5% | -34.4% | 0.35% | 5.7%
CCCC(=O)Nc1cc([N+](=O)[O-])c([N+](=O)[O-])cc1OC | -3.7% | -2.55% | 0% | 1.65% | 13.8% | -3%
CCCCCCCCCCCCCCCC(=O)OC/C=C/COC(=O)c1ccccc1 | 22.9% | -9.7% | -6.25% | -2.95% | 2.65% | -13%
Cc1ccc(/[N+]([O-])=N/N2C(=O)c3ccccc3C2=O)cc1 | -15.4% | -18.6% | -10.1% | -23.5% | -16.6% | -2.9%
O=C(/C=C/C=C/c1ccccc1)CCc1ccccc1 | 6.75% | 17.2% | 24.2% | 30.6% | 16.2% | -29.4%
COc1cccc(OC)c1OC(=O)/C=C\C(=O)Oc1c(OC)cccc1OC | 29.9% | -8.65% | 18.8% | -3.75% | -2.05% | 20.8%
O=C(Nc1cccc([N+](=O)[O-])c1)C(=O)C(C(=O)c1ccccc1-c1ccccc1)C1OC(=O)c2ccccc21 (stereo not given) | 27.9% | 3.45% | 17.9% | -45% | -6.85% | 10.1%
COc1ccc(C(O)CNC(=O)c2ccccc2)cc1 (stereo not given) | 11.7% | -4.4% | 12.5% | -7.2% | -2.15% | -60%

From PubChem BioAssay (NCI)
